For ten compounds, Percent Effect results are on record in ChEMBL document CHEMBL3988442, “University of Dundee, Small-Polar-MMV Screening Library” (2021).

What all share (set-up): scale not given: direction of the effect not stated beside the values
Experiment [1] concerns the target Protein translocase subunit SecA (Escherichia coli (strain K12)) (UniProt P10408). Kind of experiment: Assay to Identify E. coli SecA ATPase Inhibitors. In kind it is functional. To be noted: 30 µM.
For experiment [2], the target named is T1, Ubiquitin-activating enzyme e1, putative (Leishmania donovani (strain BPK282A1)) (UniProt E9BSI1).
T1 sequence (whole entry): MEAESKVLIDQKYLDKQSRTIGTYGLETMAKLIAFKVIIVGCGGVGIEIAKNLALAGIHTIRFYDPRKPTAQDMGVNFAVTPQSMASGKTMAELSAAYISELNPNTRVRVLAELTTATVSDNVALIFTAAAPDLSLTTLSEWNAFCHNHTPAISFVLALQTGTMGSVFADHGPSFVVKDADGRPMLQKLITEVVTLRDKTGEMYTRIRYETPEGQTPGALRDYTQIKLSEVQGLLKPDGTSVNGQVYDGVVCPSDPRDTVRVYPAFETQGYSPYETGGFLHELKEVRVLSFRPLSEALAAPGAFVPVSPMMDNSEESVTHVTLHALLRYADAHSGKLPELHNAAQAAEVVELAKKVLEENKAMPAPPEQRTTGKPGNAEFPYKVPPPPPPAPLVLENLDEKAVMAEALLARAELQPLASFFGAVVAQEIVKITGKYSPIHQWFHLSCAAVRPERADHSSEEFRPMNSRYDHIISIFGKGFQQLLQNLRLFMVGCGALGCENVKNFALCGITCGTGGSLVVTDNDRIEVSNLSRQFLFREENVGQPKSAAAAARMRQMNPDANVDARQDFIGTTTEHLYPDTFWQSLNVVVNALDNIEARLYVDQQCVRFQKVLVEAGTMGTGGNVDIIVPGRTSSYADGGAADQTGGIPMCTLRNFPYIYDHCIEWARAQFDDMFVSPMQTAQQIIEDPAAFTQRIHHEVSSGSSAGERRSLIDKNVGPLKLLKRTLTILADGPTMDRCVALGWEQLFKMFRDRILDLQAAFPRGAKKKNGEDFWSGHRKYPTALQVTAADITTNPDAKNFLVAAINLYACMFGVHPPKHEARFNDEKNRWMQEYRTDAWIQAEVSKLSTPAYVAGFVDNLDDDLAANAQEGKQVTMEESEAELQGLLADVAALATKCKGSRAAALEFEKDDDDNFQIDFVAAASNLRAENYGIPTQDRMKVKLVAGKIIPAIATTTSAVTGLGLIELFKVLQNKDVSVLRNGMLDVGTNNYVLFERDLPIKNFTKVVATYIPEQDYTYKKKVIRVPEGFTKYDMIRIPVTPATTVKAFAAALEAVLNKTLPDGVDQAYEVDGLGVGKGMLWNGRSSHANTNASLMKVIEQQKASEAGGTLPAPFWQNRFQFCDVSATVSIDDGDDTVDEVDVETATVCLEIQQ
Kind of experiment: Leishmania donovani Ubiquitin Activating Enzyme (LdE1). It counts as functional. The conditions noted are these: 30 µM.

The target in experiment [3] is AMP-activated protein kinase, AMPK (Homo sapiens) (UniProt P54646+O43741+P54619+Q9UGJ0+Q9Y478+Q13131+Q9UGI9). As to the kind of experiment: AMP-dependent Kinase enzyme assay. An in vitro enzyme assay that detects ADP turnover that is directly proportional to AMPK activity. This uses naive AMPK that is activated during the assay with MK-8722. The conditions noted are these: 30 µM. In kind it is functional.

In experiment [4] the target is Sialic acid-binding Ig-like lectin 9 (Homo sapiens) (UniProt Q9Y336). As to the kind of experiment: Hs-Siglec9 ALPHAscreen SOP 20170721. To be noted: 10 µM.
Sialic acid-binding Ig-like lectin 9 (Homo sapiens), sequence (Q9Y336 whole entry): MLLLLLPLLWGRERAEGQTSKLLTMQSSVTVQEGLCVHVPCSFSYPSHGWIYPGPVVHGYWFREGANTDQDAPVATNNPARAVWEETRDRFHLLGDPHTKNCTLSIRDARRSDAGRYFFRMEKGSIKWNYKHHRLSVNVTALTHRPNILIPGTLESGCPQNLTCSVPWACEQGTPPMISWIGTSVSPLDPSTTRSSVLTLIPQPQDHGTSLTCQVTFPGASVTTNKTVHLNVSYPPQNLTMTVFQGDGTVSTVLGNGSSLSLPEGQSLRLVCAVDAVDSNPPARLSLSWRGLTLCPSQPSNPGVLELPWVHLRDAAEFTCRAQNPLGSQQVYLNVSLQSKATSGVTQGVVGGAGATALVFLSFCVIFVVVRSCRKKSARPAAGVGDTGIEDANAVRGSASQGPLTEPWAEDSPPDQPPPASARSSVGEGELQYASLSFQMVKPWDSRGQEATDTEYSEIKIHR
Another experiment deals with Trypanosoma cruzi. As to the kind of experiment: Trypanosoma cruzi phosphomannomutase and mannose-1-phosphate guanylyltransferase assay. It counts as functional. To be noted: 10 µM.
Experiment [5] addresses T2, Arginase-2, mitochondrial (Homo sapiens) (UniProt P78540).
T2 sequence (whole entry): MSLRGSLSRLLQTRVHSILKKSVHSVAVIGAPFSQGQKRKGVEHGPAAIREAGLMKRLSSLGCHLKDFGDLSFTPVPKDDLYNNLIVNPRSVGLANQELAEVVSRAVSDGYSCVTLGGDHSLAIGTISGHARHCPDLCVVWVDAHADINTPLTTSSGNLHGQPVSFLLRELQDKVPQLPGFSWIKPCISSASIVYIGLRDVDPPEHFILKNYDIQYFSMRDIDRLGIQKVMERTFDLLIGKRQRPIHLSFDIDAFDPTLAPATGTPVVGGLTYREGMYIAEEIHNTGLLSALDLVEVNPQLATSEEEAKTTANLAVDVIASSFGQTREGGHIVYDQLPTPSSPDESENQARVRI
As to the kind of experiment: in vitro enzyme assay to detect the production of urea directly proportional to the activity of Arginase II. Note: in the data most compounds retested in dose-response had high values. In kind it is functional. The conditions noted are these: 33.3 µM.

Experiment [6] deals with T3, Proteasome subunit beta (Trypanosoma cruzi) (UniProt O96673).
T3 sequence (whole entry): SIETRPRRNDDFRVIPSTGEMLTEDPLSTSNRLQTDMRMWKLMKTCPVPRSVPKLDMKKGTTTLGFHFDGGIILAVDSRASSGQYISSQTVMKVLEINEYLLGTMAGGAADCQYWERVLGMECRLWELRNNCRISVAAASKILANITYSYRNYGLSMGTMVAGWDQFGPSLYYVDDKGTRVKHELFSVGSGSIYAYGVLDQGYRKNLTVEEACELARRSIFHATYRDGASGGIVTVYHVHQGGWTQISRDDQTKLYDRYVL
As to the kind of experiment: Trypanosoma cruzi proteasome chymotrypsin-like activity (TcProtChymo) assay. Note: in the data most compounds retested in dose-response had high values. It counts as functional. The conditions noted are these: 9.37 µM.

In another experiment the test system is N/A. Kind of experiment: Trypanosoma cruzi proteasome luciferase counter-screen. It counts as functional. The conditions noted are these: 9.37 µM. (In general: Counterscreens check selectivity or assay interference.)
The species named for another experiment is Homo sapiens. As to the kind of experiment: To identify inhibition of the IFN signalling (Jak-Stat) pathway via expression of an eGFP reporter gene under the control of an IFN-stimulated response element (ISRE) containing MxA promoter. In kind it is functional. To be noted: 30 µM. A general note: In a reporter assay the amount or activity of a reporter protein is the signal.

The target in experiment [7] is T4, Tyrosyl-tRNA synthetase, putative (Trypanosoma cruzi (strain CL Brener)) (UniProt Q4DSP6).
T4 sequence (whole entry): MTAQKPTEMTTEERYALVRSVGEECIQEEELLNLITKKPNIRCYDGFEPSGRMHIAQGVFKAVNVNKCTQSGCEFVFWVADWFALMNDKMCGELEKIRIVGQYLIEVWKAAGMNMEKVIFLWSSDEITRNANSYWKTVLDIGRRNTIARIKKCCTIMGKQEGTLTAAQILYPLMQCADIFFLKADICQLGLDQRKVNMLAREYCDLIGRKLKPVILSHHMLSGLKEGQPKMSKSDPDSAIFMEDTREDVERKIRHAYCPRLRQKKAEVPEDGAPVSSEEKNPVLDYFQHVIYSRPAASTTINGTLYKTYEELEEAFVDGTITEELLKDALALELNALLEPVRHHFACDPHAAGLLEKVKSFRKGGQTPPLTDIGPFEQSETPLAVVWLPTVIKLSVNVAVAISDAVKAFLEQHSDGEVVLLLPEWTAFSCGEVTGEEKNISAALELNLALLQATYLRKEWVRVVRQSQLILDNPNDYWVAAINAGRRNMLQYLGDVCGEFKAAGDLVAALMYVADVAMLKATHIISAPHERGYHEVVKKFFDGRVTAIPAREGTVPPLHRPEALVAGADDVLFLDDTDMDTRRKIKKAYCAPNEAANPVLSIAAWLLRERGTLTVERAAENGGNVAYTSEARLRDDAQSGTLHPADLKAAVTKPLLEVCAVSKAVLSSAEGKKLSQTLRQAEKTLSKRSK
Kind of experiment: Trypanosoma cruzi tyrosyl tRNA synthetase (TcYRS) _High Tyrosine SOP. Note: in the data most compounds retested in dose-response had high values. It counts as functional. To be noted: 30 µM.

In experiment [8] the target is T4, Tyrosyl-tRNA synthetase, putative (Trypanosoma cruzi (strain CL Brener)). As to the kind of experiment: Trypanosoma cruzi tyrosyl tRNA synthetase (TcYRS) SOP. It counts as functional. The conditions noted are these: 30 µM.
For experiment [9], the target named is Chromo domain-containing protein 1 (Saccharomyces cerevisiae (strain ATCC 204508 / S288c) (Baker's yeast)) (UniProt P32657). As to the kind of experiment: ScCHD-1 Enzyme Inhibition Assay. Note: in the data most compounds retested in dose-response had high values. In kind it is functional. To be noted: 30 µM.
Chromo domain-containing protein 1 (Saccharomyces cerevisiae (strain ATCC 204508 / S288c) (Baker's yeast)), sequence (P32657 whole entry, the tested form may be a part): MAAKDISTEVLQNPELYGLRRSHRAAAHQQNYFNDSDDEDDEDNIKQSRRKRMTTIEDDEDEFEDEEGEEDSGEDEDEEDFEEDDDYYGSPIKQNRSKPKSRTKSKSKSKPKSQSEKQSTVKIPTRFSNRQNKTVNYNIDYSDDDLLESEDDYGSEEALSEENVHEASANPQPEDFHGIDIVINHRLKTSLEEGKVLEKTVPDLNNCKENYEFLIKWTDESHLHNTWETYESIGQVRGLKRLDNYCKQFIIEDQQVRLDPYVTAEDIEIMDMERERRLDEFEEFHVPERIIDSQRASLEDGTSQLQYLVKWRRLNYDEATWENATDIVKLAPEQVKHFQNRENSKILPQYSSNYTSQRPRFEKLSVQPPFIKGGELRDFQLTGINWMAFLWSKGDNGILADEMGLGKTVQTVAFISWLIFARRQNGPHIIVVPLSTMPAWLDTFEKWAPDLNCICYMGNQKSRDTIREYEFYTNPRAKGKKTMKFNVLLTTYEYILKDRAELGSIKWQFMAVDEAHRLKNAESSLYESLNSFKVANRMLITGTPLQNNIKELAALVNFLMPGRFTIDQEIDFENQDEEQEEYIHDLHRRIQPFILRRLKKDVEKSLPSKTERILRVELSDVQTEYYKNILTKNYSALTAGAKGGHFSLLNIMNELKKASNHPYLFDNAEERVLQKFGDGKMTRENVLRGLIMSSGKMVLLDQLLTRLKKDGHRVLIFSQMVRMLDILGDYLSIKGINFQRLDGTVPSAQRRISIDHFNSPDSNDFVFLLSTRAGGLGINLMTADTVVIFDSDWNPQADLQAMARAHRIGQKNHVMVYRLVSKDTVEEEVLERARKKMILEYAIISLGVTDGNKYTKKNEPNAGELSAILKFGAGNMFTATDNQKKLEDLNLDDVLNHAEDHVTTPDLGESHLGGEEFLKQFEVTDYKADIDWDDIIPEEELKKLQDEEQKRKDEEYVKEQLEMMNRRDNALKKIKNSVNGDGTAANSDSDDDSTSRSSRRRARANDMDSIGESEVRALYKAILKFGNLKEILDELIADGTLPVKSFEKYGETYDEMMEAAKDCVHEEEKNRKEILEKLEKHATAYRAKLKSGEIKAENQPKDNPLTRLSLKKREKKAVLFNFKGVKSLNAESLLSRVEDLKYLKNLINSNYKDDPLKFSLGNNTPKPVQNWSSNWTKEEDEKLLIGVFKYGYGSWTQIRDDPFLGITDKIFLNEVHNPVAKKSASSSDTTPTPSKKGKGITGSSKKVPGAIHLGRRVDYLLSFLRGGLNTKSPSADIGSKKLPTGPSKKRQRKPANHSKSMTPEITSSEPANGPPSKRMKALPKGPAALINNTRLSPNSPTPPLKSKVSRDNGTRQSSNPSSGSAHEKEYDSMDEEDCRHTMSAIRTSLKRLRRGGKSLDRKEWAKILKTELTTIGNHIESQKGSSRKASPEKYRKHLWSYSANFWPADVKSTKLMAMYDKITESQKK

Where “and” joins values, the source holds several entries; their conditions need not be identical. Identical values can stand only once. For part of these data: Potency and affinity values are given separately.

Protein translocase subunit SecA (Escherichia coli (strain K12)), sequence (P10408 whole entry): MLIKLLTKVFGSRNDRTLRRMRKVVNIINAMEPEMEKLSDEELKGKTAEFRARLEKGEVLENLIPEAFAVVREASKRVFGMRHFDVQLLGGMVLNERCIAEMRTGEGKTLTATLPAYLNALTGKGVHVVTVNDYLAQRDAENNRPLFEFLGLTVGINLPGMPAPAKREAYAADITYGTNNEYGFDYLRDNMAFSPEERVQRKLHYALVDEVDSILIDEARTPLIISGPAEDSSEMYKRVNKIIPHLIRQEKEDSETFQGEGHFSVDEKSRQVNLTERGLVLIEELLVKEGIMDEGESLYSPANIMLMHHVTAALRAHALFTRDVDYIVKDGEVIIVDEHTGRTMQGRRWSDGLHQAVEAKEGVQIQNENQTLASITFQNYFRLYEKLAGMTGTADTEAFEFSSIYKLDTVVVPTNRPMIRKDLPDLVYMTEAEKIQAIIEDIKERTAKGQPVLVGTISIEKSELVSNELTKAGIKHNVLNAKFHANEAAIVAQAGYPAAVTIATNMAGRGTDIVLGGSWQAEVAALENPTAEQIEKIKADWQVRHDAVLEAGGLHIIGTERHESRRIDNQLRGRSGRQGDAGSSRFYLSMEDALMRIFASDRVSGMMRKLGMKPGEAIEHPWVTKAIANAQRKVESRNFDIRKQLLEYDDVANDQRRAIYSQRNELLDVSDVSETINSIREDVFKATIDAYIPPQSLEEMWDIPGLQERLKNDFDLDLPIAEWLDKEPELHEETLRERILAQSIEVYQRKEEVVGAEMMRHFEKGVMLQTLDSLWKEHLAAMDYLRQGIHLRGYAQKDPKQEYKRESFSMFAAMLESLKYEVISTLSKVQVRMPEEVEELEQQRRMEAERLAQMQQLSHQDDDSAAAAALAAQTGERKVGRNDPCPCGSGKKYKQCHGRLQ

In the case of `COc1cccc(C(=O)NCC(O)c2cccs2)c1` (stereo not given), the Percent Effect was -3.69% in experiment [1]; 11% in [2]; 7.67% in experiment [3]; 3.99% in experiment [4]; 6.46% with Trypanosoma cruzi; 0% in experiment [5]. For the same compound, the Percent Effect was 34.1% and 33.9% and 40.3% in [6]; 6.45% and 13% in the experiment on N/A; -9.23% in the experiment listed under Homo sapiens; 7.53% in experiment [7]; 17.5% in experiment [8]; -3.59% in experiment [9].
As to `Cc1ccc(S(=O)(=O)Nc2ccc(-n3cccc3C(=O)O)c(C)c2)s1`, the Percent Effect in experiment [1] is -4.28%; in experiment [2], 5.26%; in experiment [3], 12.2%; in experiment [4], 2.35%; in the experiment with Trypanosoma cruzi, -5.55%; in experiment [5] it was 9.47%. Moreover, the Percent Effect in experiment [6] is 29.7% and 25.9% and 32.3%; with N/A, 14.7% and 12.8%; in the experiment listed under Homo sapiens, -7.51%; in experiment [7], -9.57%; in experiment [8], -15.6%; in experiment [9], 4.9%.
For `c1cc(OCc2ccc3c(c2)OCO3)ccc1CNC1CC1`, the Percent Effect was 7.84% in experiment [1]; 0% in [2]; 0.713% in experiment [3]; -11.4% in experiment [4]; -6.91% in the experiment on Trypanosoma cruzi; -18.9% in experiment [5]. The Percent Effect is 97.3% and 98.3% and 97.4% in experiment [6]; 85.2% and 85% in the experiment with N/A; 14.4% in the experiment filed under Homo sapiens; -2.13% in experiment [7]; 0% in experiment [8]; 38.5% in [9].
As for `Cc1ccc(N(C)C2CCN(C(=O)CCc3ccco3)CC2)nn1`, the Percent Effect in experiment [1] is -4.56%; in experiment [2], 5.41%; in [3] it was 12.7%; in experiment [4], 1.05%; with Trypanosoma cruzi, 5.66%; in [5] it was 0.554%. In addition, the Percent Effect is 48.4% and 44.9% and 50.1% in experiment [6]; 12.6% and 9.51% with N/A; 8.17% in the experiment listed under Homo sapiens; 22.8% in experiment [7]; 23.2% in experiment [8]; 3.63% in experiment [9].
For the compound `Cc1ccc(-c2cc(C(=O)NC(C)C(=O)N3CCCCC3)on2)cc1` (stereo not given), the Percent Effect in experiment [1] was -6.75%; in experiment [2] it was 13.2%; in experiment [3], 6.88%; in experiment [4], 1.96%; in the experiment with Trypanosoma cruzi, 4.19%; in experiment [5], 5.92%. Moreover, the Percent Effect in [6] is 34.9% and 32.7% and 30.8%; in the experiment on N/A it was 29.4%; in the experiment filed under Homo sapiens it was 10.4%; in experiment [7] it was 2.13%; in experiment [8] it was 10.4%; in [9] it was -6.32%.
`CCCC(NC(=O)c1cc(C)n(C2CC2)c1C)c1nnn[nH]1` (stereo not given): the Percent Effect in experiment [1] is -6.85%; in experiment [2] it was 8%; in [3] it was -2.47%; in experiment [4] it was 18.2%; in the experiment with Trypanosoma cruzi it was 6.13%; in [5], 11.5%. The Percent Effect in [6] was 41.1% and 40.1% and 33.4%; in the experiment on N/A it was 13.1% and 10.6%; in the experiment listed under Homo sapiens, 14.1%; in experiment [7] it was 8.2%; in experiment [8], 11.1%; in experiment [9], -4.79%.
For `O=C(c1cn(-c2ccccc2Cl)nn1)N1CCCSCC1`, the Percent Effect in experiment [1] was -4.85%; in [2], 16.2%; in experiment [3] it was -2.86%; in experiment [4] it was 38.1%; in the experiment with Trypanosoma cruzi, 5.57%; in [5] it was 3.72%. Further, the Percent Effect in [6] was 49.8% and 55.2% and 47.1%; in the experiment on N/A, 26.3% and 26%; in the experiment listed under Homo sapiens, 0.244%; in experiment [7], 2.15%; in [8] it was 16.1%; in experiment [9], -4.55%.
For the compound `CSC(C)C(=O)NCCCc1cc(N)n(-c2ccccc2)n1` (stereo not given), the Percent Effect in experiment [1] is -3.19%; in [2] it was -5.48%; in experiment [3], 16.9%; in [4] it was -3.4%; in the experiment on Trypanosoma cruzi it was -2.15%; in experiment [5], -12.3%. Further, the Percent Effect was 74.4% and 84.2% and 83.7% in experiment [6]; 46.1% and 47.4% in the experiment with N/A; 14.8% in the experiment filed under Homo sapiens; -1.07% in experiment [7]; 0% in experiment [8]; -2.72% in experiment [9].
For `COc1ccc(Cl)cc1C(=O)N1CCOC2(CNCCOC2)C1` (stereo not given), the Percent Effect was -5.73% in experiment [1]; -2.7% in [2]; 0.241% in experiment [3]; -0.752% in experiment [4]; -3.86% in the experiment on Trypanosoma cruzi; -1.43% in experiment [5]. Moreover, the Percent Effect in experiment [6] was 7.59% and 10.9% and 31.4%; with N/A it was 12.4% and 13.6%; in the experiment filed under Homo sapiens it was -6.05%; in experiment [7], 2.65%; in [8] it was 4.88%; in experiment [9], -2.64%.
Turning to `CNC(=O)c1cnc(/C=C/c2ccc(OC)c(O)c2)s1`, the Percent Effect in experiment [1] is -3.24%; in experiment [2] it was 5.41%; in experiment [3] it was 32.5%; in [4] it was -3.93%; with Trypanosoma cruzi, -5.27%; in experiment [5] it was 2.08%. The Percent Effect is 31.5% and 31.2% and 35.7% in [6]; 10.7% and 15.6% with N/A; 16.4% in the experiment filed under Homo sapiens; 3.96% in experiment [7]; 6.1% in experiment [8]; -1.59% in experiment [9].
